Screening results (PubChem BioAssay)
GASC-1 inh: human JMJD2C demethylase inhibition; Q9H3R0; inhibition, % at 2.35 µM; 330,000 compounds, 0.069% hits; AID 2099; GST-JMJD2C(1-420) H3K9me3 demethylation, DELFIA europium;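 active = more than half of a compound's replicate wells show inhibition beyond 50%, single wells judged on their own value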;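 note: signal counts dimethyl H3K9 product captured on neutravidin plate; 0% = median of DMSO wells and 100% = 0.3 times that DMSO median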
Target sequence (Q9H3R0 1-420 limits assumed): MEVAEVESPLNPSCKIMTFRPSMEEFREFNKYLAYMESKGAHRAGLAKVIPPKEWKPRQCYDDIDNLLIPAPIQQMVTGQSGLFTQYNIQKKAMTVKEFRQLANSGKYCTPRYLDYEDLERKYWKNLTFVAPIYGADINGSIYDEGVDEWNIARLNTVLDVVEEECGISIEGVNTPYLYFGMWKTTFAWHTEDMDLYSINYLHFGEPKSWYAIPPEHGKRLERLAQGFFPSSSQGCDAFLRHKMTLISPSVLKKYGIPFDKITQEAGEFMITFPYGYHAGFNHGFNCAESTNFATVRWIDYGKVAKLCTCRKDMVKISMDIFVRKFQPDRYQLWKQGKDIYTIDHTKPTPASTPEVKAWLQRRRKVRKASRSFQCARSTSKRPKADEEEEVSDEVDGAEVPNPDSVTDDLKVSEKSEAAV
KLK7 zymogen act: proKLK7 (human) activation, primary screen. 370,000 compounds, 0.9% hits. activation, % at 7 µM. purified proKLK7, EDANS-DABCYL substrate fluorescence; 100% is mature enzyme control, 0% vehicle;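 active = activation above the mean of all tested compounds plus 3 SD, computed per campaign excluding outliers beyond control limits, cut at about 13% in these data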
PP1 counter: PP1-alpha (human) inhibition in PP5 counter-screen; P62136; purified PP1alpha, OMFP fluorescence; inhibition, % at 6.7 µM; 320,000 compounds, 0.9% hits;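 active = inhibition above the mean inhibition of all tested compounds plus 3 SD, computed separately for each screening campaign, cut at about 15% in these data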
PG9 Ab binder: PG9 antibody binding by small molecule; TR-FRET gp120-PG9 antibody binding; inhibition, % at 6.7 µM; 360,000 compounds, 0.43% hits; in the data active = inhibition above about 8.5%
Rev-erbA mod: modulates human Rev-erb alpha binding to DNA | P20393 | Rev-erbα–FITC-DNA binding, fluorescence polarization, 90 min | activity, % at 10 µM | 370,000 compounds, 0.79% hits | AID 1259318;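 active = activity above about 14%, limit read from the data; passing the limit was not always enough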;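 note: 0% = DMSO wells with 35 nM protein and 100% = DMSO wells with 750 nM protein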
PP5 primary: inhibitors of human protein phosphatase 5 (PP5); inhibition, % at 6.7 µM; purified PP5c, OMFP substrate fluorescence; AID 1987; P53041; 320,000 compounds, 0.18% hits;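 active = inhibition above the campaign's mean inhibition across all tested compounds plus 3 SD, cut at about 9.5% in these data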;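 note: 0% = DMSO only and 100% = 100 µM cantharidin control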
Numbers without * were called inactive; . = not tested or not shown; ! = repeats disagree. In the library only some 2.8% were active in any assay of this set; here they are far more common.

SMILES	GASC-1 inh	KLK7 zymogen act	PP1 counter	PG9 Ab binder	Rev-erbA mod	PP5 primary
C=CC[C@H]1c2ccccc2[C@H]2N3N=Cc4ccccc4[C@H]3[C@H](CCCC)C(=O)N2N1C(=O)NCc1ccccc1	.	1	.	.	-1	.
C[C@]12c3[nH]c4cc(-c5ccco5)ccc4c3CCN1C(=O)[C@@H](CC(=O)NCCc1ccccn1)C[C@@H]2C(=O)N1CCCCC1	.	178*	.	0	-10	.
CCCCNS(=O)(=O)CC1NCCc2ccccc21 (stereo not drawn)	.	0	.	.	-4	.
O=c1[nH]n2c(=O)c3c([nH]c2c1N=Nc1cccc(Cl)c1)CCC3	5	0	17*	-9	-27	3
O=c1cc(-c2ccc(O)c(O)c2)oc2c(C3O[C@H](CO)[C@@H](O)[C@H](O)[C@H]3O)c(O)cc(O)c12 (stereo partly drawn)	64*	0	0	-8	-4	2
C#CCOCCOCCOCCNc1nc(N2CCN(C(=O)C(Cc3cc4ccccc4[nH]3)n3cc(C(N)Cc4ccc(O)cc4)nn3)CC2)nc(N2CCN(C(=O)C(CCC(=O)O)n3cc(C(N)C(C)CC)nn3)CC2)n1 (stereo not drawn)	-1	1	-1	0	-2	3
CCCc1cc(=O)oc2cc(OCC(=O)N(C)C)c(Cl)cc12	-3	0	3	1	3	-2
Cc1ccccc1NC(=O)O[C@H]1CC[C@@]23CCCN2C(=O)CCC[C@H]3[C@H]1C	.	.	.	.	1	.
CCCCc1c(C)nn(-c2nnc3c4ccccc4n(C)c3n2)c1C	19	-8	17*	0	0	0
O=C(c1ccc(OCCN2CCCCC2)cc1)c1c(-c2ccc(O)cc2)sc2cc(O)ccc12	12	0	16*!	-1	-4	3
Cc1cc(C(=O)N/N=C(\CCC(=O)O)c2cccs2)c2ccccc2n1	6	0	-2	-1	5	-2
COc1cccc(-n2c(SCC(=O)N3CCc4ccccc43)nnc2-c2c[nH]c3ccccc23)c1	1	-1	2	-1	2	0
CCS(=O)(=O)N1Cc2ccccc2CC1C(=O)Nc1nnc(SCc2c(Cl)cccc2Cl)s1 (stereo not drawn)	-1	0	17*	3	6	0
CCCCCCCCN1C(=O)N2Cc3ccccc3C2CS1(=O)=O (stereo not drawn)	.	1	.	.	1	.
COc1ccc(Cl)cc1-n1c(=S)sc2c(=O)[nH]c(SCC(=O)C(C)(C)C)nc21	136	1	17*	-1	13	3
O=[N+]([O-])/C=C/c1cn(Cc2ccc(Cl)cc2)c2ccccc12	0	-1	16*	-1	-9	2
C=CCO[C@H]1CN(C(=O)OC)[C@@H]2C[C@H]1Oc1ccccc12	.	1	.	-1	-4	.
Cc1cccc(NC(=O)OC2CC3CC2[C@H]2CCCCN2C3)c1 (stereo partly drawn)	.	-1	.	.	-3	.
COc1cc(C2C(C(=O)c3ccc(C)o3)=C(O)C(=O)N2c2cc(C)on2)ccc1O (stereo not drawn)	-30	0	0	-1	-5	0
COc1ccc(NC2=NCC(Cc3ccc(Br)cc3)S2)cc1 (stereo not drawn)	4	1	16*	-2	3	4
C[C@@H]1C(c2cccc(Cl)c2)=NN(c2ccccc2)[C@H]1C(=O)N1CCOC1=O	.	6	.	0	1	.
CC(C)[C@@H]1Cc2[nH]c(=S)[nH]c(=O)c2[C@H](C)O1	.	-1	.	-1	14	.
NC1CCN(c2cccc(Cl)n2)CC1	8	.	-3	.	.	-1
O=C(Nc1ccc(-n2nncc2-c2ccco2)cc1)c1cc2ccccc2oc1=O	.	.	29*	.	.	-2
O=C(Cc1cccs1)N=Nc1c(O)[nH]c2ccccc12	-50	0	-1	-12	-2	0
SMILES	GASC-1 inh	KLK7 zymogen act	PP1 counter	PG9 Ab binder	Rev-erbA mod	PP5 primary
O=C(O)c1cccc(NC(=S)N/N=C/c2ccccc2OCc2ccc(Br)cc2)c1	11	0	17*	-2	6	-4
O=C(NCCc1c[nH]c2ccccc12)OCc1cn(-c2ccc(F)cc2F)nn1	.	1	.	.	-1	.
O=C(O)c1cc(-c2ccco2)nn1-c1cccc(Cl)c1	-4	1	12	0	-15	-3
CCC(=O)OCCCN1C(=O)CCC12CCC(C)CC2 (stereo not drawn)	.	0	.	.	1	.
COc1ccc(-n2c(C)cc(-c3csc(N)n3)c2C)cc1	8	0	17*	-1	-7	1
O=C(O)CCCC[C@@H]1SC[C@@H]2NC(=O)N[C@@H]21	96*	0	-1	-1	8	3
